Hits are enriched below; roughly 3.2% of the tested compounds scored in any of these assays.
Nrf2 activator: Nrf2 pathway activation; 410,000 compounds, 0.31% hits; AREc32 ARE-luciferase reporter (MCF7-derived line), luminescence, 24 h; Potency, µM (series often up to 46.1 µM), for inactives: at the top dose activation, most hits filed as activators; note: potency is the fitted concentration of half-maximal effect; % of control where 0% means no effect; nearly all actives have a fitted effect of over 65% in size
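AREc32 cells carrying an ARE-driven firefly luciferase reporter were seeded at 1000 cells/well in OPTI-MEM with 5% FBS, then exposed to compound for 24 hr at 37 deg C. Luminescence was read with Steady-Glo after 30 min at RT.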
BRCA1 expr up: increases BRCA1 expression | MCF7-BRCA1-FFLuc reporter, luminescence, 48 h; response scale: scaled: vehicle 0%, 10 µM genistein 100% | Potency, µM (titrated, usually from 46.1 µM), inactives show at the highest dose activation, most hits filed as activators | 380,000 compounds, 1.1% hits; note: potency is the fitted concentration of half-maximal effect; nearly all actives have a fitted effect of over 80% in size
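Activators of BRCA1 expression were detected as increased firefly luciferase luminescence in engineered MCF7 cells after 48 h compound incubation. Signals were scaled to genistein 10 microM as full activation.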
Nrf2 block: Nrf2 pathway inhibition | A549 ARE-Fluc reporter, luciferase luminescence, 18-24 h | Potency, µM (titrated, usually from 46 µM), inactives show at the top dose activity change, negative = inhibition, hits mostly inhibitors | 360,000 compounds, 2.1% hits; note: potency is the fitted concentration of half-maximal effect; % is set by controls: 0 for no effect and ±100 for the full control effect; nearly all actives have a fitted effect of over 60% in size
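A549 ARE_Fluc cells, 5000/well, 5% FBS OPTI-MEM; compounds in dose-response, 18-24 h at 37 °C/5% CO2; CellTiter-Fluor viability read (Ex 405/Em 525), then BugLite luciferase luminescence = Nrf2 activity.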
IL-2 act: activators of IL-2. IL-2 activation reporter assay, cell-based qHTS; stimulated with anti-CD3/CD4/CD28 beads; in transgenic mouse T cells. activation, % (series mostly up to about 46 µM). 360,000 compounds, 0.065% hits. AID 652025; in the data active = activation above about 50%; inconclusive = mostly about 30% to 49%; note: 0% is about no effect
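Unstimulated transgenic mouse T cells; 60-min compound exposure; bead-based TCR/CD4/CD28 stimulation; 18 h culture, 37 degrees C; dual fluorescence (EGFP, DsRed) plate cytometry.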
p53 reactivator: mutant p53 re-activation in reporter cells; H1299 p53-A138V BP100-luciferase reporter, luminescence, 24 h; Potency, µM (doses to about 92.2 µM), for inactives: top-dose activity change, positive = activation, usual class: activators; 320,000 compounds, 0.063% hits; note: potency is the fitted concentration of half-maximal effect; % of control where 0% means no effect; nearly all actives have a fitted effect of over 45% in size
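H1299 (p53-null), stable ts p53-A138V + BP100-Luc; 1000 cells/well, Opti-MEM/10% FBS; cpd 4 pt, 1:5; 24 h, 37 deg C, 5% CO2; detection reagent 10 min RT; luminescence.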
A549 viability: counter-screen for Nrf2 inhibitors: cytotoxicity in A549 cells; A549 ARE-Fluc cells, CellTiter-Fluor viability, 18-24 h; Potency, µM (series often up to 46 µM), without a hit: at the highest dose activity change, negative = cytotoxicity, hits mostly inhibitors; 390,000 compounds, 0.16% hits; note: potency is the fitted concentration of half-maximal effect; % is set by controls: 0 for no effect and ±100 for the full control effect
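A549 ARE-Fluc cells in 5% FBS OPTI-MEM, 5000 cells/well, rested 2 h then exposed to compounds in concentration-response for 18-24 h at 37 °C. Viability by CellTiter-Fluor fluorescence (Ex 405/Em 525) after 30 min; luciferase luminescence (BugLite, 15 min, RT) read afterwards.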
* marks the source's active call; other numbers are inactive results; ? = inconclusive; . = no result shown; [ ] = dose if it differs, or a comment. Unless noted, calls come from the whole dose curve; as a rule, active = well fitted curve in the direction sought with a large enough effect; inconclusive = small, poorly fitted or top-dose-only effect, or another doubt; inactive = no such curve, though single readings can be large; an effect the other way counts as inactive or inconclusive.

SMILES	Nrf2 activator	BRCA1 expr up	Nrf2 block	IL-2 act	p53 reactivator	A549 viability
Cc1nc2nc(CNC(=O)OC(C)(C)C)nn2c(C)c1CCC(=O)NCc1ccc(F)cc1	-1%	.	-4%	.	.	0%
CC1CCN(c2ccc3c(c2)S(=O)(=O)c2cccc(C(=O)NC[C@@H]4CCCO4)c2C3=O)CC1	0%	-2%	9%	1	15%	-9%
Cc1cc(C)cc(NC(=O)c2ccc([N+](=O)[O-])o2)c1	?	-88%	?	0	-13%	-10%
CC(=O)Nc1ccc(CN2CCCCCCC2)cc1	0%	-1%	2%	0	2%	.
CC(=O)N(c1nnc(-c2ccc(C)cc2)s1)C1CCCC1	-1%[9.22 µM]	11µM*	0%	-3	.	8%
Cc1ccc2c3c([nH]c2c1C)-c1nonc1CC3	3%	8.9µM*	22%	0	?	-5%
COc1cc(-c2noc(-c3ccc(NCc4cccnc4)c([N+](=O)[O-])c3)n2)cc(OC)c1OC	2%	-1%	?	.	.	-16%
S=C(c1ccc(-c2ccc(Cl)c(Cl)c2)o1)N1CCOCC1	5%	?	?	-2	?	-2%
c1ccc(CSc2nccc(-c3ccco3)n2)cc1	10µM*	77%	8%	0	.	7%
O=C(Nc1ccc2c(c1)OCO2)c1cc(C2CC2)on1	-1%	4.5µM*	?	-2	9%	-8%
O=C(Nc1nc2ccccc2[nH]1)Nc1ccccc1F	5%	?	?	0	11µM*	1%
Cc1cc(C(=O)CSc2nc(N)cc(N)n2)c(C)n1CCc1ccc(F)cc1	3%	-77%	15µM*	0	-9%	-19%
CC1CCN(S(=O)(=O)c2ccc3c(c2)N(CC(=O)N2CCN(c4ccc(Cl)cc4)CC2)C(=O)CO3)CC1	0%	-13%	0%	.	.	-12%
Cc1ccc(-c2nc3cc(NC(=O)c4cc(Br)ccc4Cl)ccc3o2)cc1	3%	.	-8%	.	.	1%
Nc1n[nH]c(-c2ccc(F)cc2)n1	0%	20%	13%	-1	24%	-2%
Cc1ccc(S(=O)(=O)N2CCN(c3nc(-c4ccc(C)s4)nc4ccccc34)CC2)cc1	.	0%	-3%	.	.	0%
CCC(C)C(NC(=O)OC(C)(C)C)C(=O)NC1COC2CC(n3ccc(NC(C)=O)nc3=O)OC12 (stereo unspecified)	.	.	1%	.	.	-2%
CCOc1ccccc1-c1nc(-c2ccc(C)nc2OC)no1	4%	7.1µM*	?	1	?	2%
Cc1nnc(NC(=O)CSc2ncnc3c2cnn3-c2ccccc2C)s1	0%	6%	?	-2	1%	-2%
Cc1cc(NCc2ccccn2)n2ncc(-c3ccc(Cl)cc3)c2n1	0%	18%	?	0	?	-15%
Cc1ccc(NS(=O)(=O)c2cc3c(cc2Cl)NC(=O)C3)cc1C	.	.	14%	.	.	6%
O=C(Nc1ccc2nsnc2c1)c1cccs1	8.9µM*	-9%	5%	2	9%	-6%
COc1cc2c(NC3CCN(C)CC3)nc(N3CCCN(C)CC3)nc2cc1OCCCCCN	.	-5%	.	.	.	.
CCCC(=O)Nc1nnc(/C=C/c2ccc(OC)cc2)s1	2%	5.6µM*	5%	-2	4%	-2%
O=[S+]([O-])(c1ccc2c(c1)OCCO2)N1CCN([S+](=O)([O-])c2cc(Cl)ccc2F)CC1	.	.	-8%	.	.	0%
SMILES	Nrf2 activator	BRCA1 expr up	Nrf2 block	IL-2 act	p53 reactivator	A549 viability
CCc1nnc(NC(=O)Cc2ccc(S(=O)(=O)N3CCCCC3)cc2)s1	-1%	0%	21µM*	-1	6%	-13%
CCOc1ccc(NC(=O)Cn2nnc(C(=O)OC)c2C(=O)OC)cc1	-1%	.	13%	.	.	1%
COc1ccc(OC)c2cc3ccccc3cc12	12%	-2%	0%	0	.	-15%
Cc1nc2nc(NC(=O)c3ccc(F)cc3)[nH]n2c(=O)c1Cc1ccccc1	-1%	.	21%	.	.	1%
COc1ccc(-c2nnc3n2N=C(c2ccccc2OC)CS3)cc1	.	.	6%	.	.	-1%
CCC1CN(C(=O)NCc2ccc(F)cc2)c2cc(C)ccc2O1 (stereo unspecified)	0%	-18%	21µM*	-3	-2%	?
CC(OC(=O)c1snc(C(=O)NC2CCCCC2)c1N)C(=O)NC(C)(C)C (stereo unspecified)	0%	-26%	11µM*	-3	-1%	-20%
COc1ccc(C2=NCN(c3ccc(C)cc3)C(=S)N2)cc1	2%	4µM*	?	0	11%	-8%
Cc1ccc(NS(=O)(=O)c2cc3c(cc2C)OCC(=O)N3)cc1C	.	.	-14%	.	.	3%
CCOC(=O)c1cccc(Nc2c3c(nc4ccccc24)CCC3)c1	-2%	.	21µM*	.	.	-16%
CCOc1ccc(S(=O)(=O)NC(C)(C)C)cc1-c1nc2c(C(C)(C)C)nn(C)c2c(=O)[nH]1	-2%	-89%	21µM*	-3	-5%	?
Nc1nc(N)nc(-c2cccc(Br)c2)n1	5%	13µM*	13%	0	.	9%
Cc1cccc(C)c1NC(=O)CN(Cc1ccc(Br)cc1)S(=O)(=O)c1ccccc1	0%	.	?	.	.	1%
COc1cc(C2C(C#N)=C(N)N(Nc3ccccc3)C3=C2C(=O)CC(C)(C)C3)ccc1OCc1ccccc1 (stereo unspecified)	3%	-69%	23µM*	2	?	?
COc1cc(OC)c(NC(=S)Nc2cccc(C(C)=O)c2)cc1Cl	4%	-31%	-17%	1	9%	5%
CCOC(=O)c1cccc(NC(=O)c2ccc(NC(=O)c3ccco3)cc2)c1	5%	16%	21µM*	-1	-4%	-11%
CC1(C)OC(=O)C2(Cc3ccccc3N3CCC(c4ccccc4)CC32)C(=O)O1 (stereo unspecified)	.	0%	22%	.	.	-2%
O=C(NCc1ccc(F)cc1)c1ccc(S(=O)(=O)Nc2cccc(C(F)(F)F)c2)cc1	0%	-18%	23µM*	0	5%	-5%
O=C(CCNC(=O)c1ccc([N+](=O)[O-])cc1)NCCC1=CCCCC1	0%	-13%	-10%	0	9%	2%
CCOC(=O)c1cnc(-c2ccccc2)nc1-c1ccccc1	7.9µM*	-38%	?	-1	1%	3%
COc1ccc(C)c2sc(NC(=O)c3ccc(S(=O)(=O)N(C)C)cc3)nc12	-1%	7%	.	.	.	-1%

Screening data as filed in PubChem BioAssay.
